Results as given in ChEMBL document CHEMBL1157539, “Thousands of chemical starting points for antimalarial lead identification” (Nature, 2010).

tested on: Plasmodium falciparum; experiment: GSK_TCMDC: Inhibition of Plasmodium falciparum 3D7 in whole red blood cells, using parasite LDH activity as an index of growth. Test compounds present at 2uM; type: functional

Compound | Inhibition
CC(C)Nc1ccc(Nc2ccnc3cc4ccccc4cc23)cc1 | 100%
O=C(O)C(F)(F)F.O=C1OC2(CCN(Cc3cccc(-c4ncc[nH]4)c3)CC2)CN1CCNCc1ccccc1 | 94%
CC(C)C[C@H](Nc1ccc(C#N)c2ccccc12)C(=O)NC(C)(C)C12CC3CC(CC(C3)C1)C2.O=C(O)C(F)(F)F | 96%
O=C(NCCN1CCCCC1)c1ccc(CNC(=O)c2ccc(O)c(-c3ccc(Cl)c(Cl)c3)c2)cc1 | 93%
Cc1ccc(CN2CCN(c3cc4c(cc3Cl)CCN4C(=O)Cc3ccc(NC(=O)c4ccc(C(F)(F)F)cc4)cc3)CC2)cc1 | 88%
COc1ccc2c(ccc3c2ncc2c(=O)n(-c4ccccc4)[nH]c23)c1 | 95%
Cc1ccnc(NC(c2cccc(OCc3ccccc3)c2)c2ccc3cccnc3c2O)c1 (stereo not given) | 95%
CN1CCN(c2nc(NCCc3ccc(O)cc3)nc(NCc3ccccc3-c3ccc(C(F)(F)F)cc3)n2)CC1 | 90%
CC(CCCCOCCc1ccccc1)NCC(O)c1cc(Cl)c(N)c(Cl)c1 (stereo not given) | 96%
CN(C)c1ccc(-c2csc(C(=O)NCC3CCN(CCC(C)(C)C)C3)c2)cc1.O=C(O)C(F)(F)F (stereo not given) | 87%
CCc1c(CCNCCCCCCNCCc2ccc(OC)c(OC)c2C)ccc(OC)c1OC.Cl | 98%
CC(C)(CNC(=O)C1CCN(CCOc2ccc(Cl)cc2)CC1)c1nc(-c2ccc(Cl)c(O)c2)c(-c2ccncc2)[nH]1.Cl | 100%
O=C(C=Cc1ccc(Cl)c(Cl)c1)NCCCCCN1CCCC(CCCNC(=O)/C=C/c2ccccc2)C1 (stereo not given) | 98%
Nc1nc(O)c2c(n1)CCc1c(Br)cccc1-2 | 97%
COc1ccc(-c2nc3c(N)nc(N)nc3nc2-c2ccccc2Cl)cc1.COc1ccc(-c2nc3nc(N)nc(N)c3nc2-c2ccccc2Cl)cc1.Cl | 93%
COc1cccc(NC(=O)NC2CCN(c3ccnc(Nc4cc(OC)c(OC)c(OC)c4)n3)C2)c1 (stereo not given) | 95%
Cl.O=C(O[C@H]1CN[C@H](C#Cc2cc3ncnc(Nc4ccc5c(ccn5S(=O)(=O)c5cccs5)c4)c3s2)C1)N1CCOCC1 | 85%
Cc1ccccc1Nc1cc(Nc2ccccc2C)c2ccccc2n1 | 96%
CC[C@H](C)CNC(=O)c1cncc(-c2cccc(CN3CCC(N4CCCC4)CC3)c2)c1.O=C(O)C(F)(F)F | 97%
CC(C)(C)c1ccc(CNC(=O)c2cc(CNC3CCNCC3)ccc2O)cc1 | 96%

Compound | Inhibition
Cc1noc(C)c1-c1ccc(C(=C2CCCCCC2)c2ccc(O)cc2)cc1 | 100%
O=C(NC1CCN(CCC[C@]2(c3ccc(Cl)c(Cl)c3)CCCN(C(=O)c3ccccc3)C2)CC1)c1ccc(F)cc1 | 90%
CCc1cc(Br)c(CNCCCNc2cc(=O)c3ccccc3[nH]2)s1.Cl | 90%
CCOC(=O)c1ccc(-c2cnoc2-c2cc(CC)c(OC)cc2O)o1 | 100%
CNC(=O)COc1cc(C)c(C2CCN(CCCCNC(=O)c3ccc(-c4ccc(C(F)(F)F)cc4)cc3)CC2)cc1C | 100%
Oc1ccc(-c2ccccc2)cc1CN1CCCCC1 | 93%
CC(C)(C)C1CC(=O)CC2C(=O)N(c3ccc(Br)cc3)C(=O)C21 (stereo not given) | 94%
CC1CN(Cc2ccc(-c3cccc(-c4nc5cc(F)ccc5[nH]4)c3)cc2)CC(C)O1.O=C(O)C(F)(F)F (stereo not given) | 93%
COc1ccc2ncc(Cl)c(N3CCC(CCNCc4ccc5c(n4)NC(=O)CS5)CC3)c2c1.Cl | 89%
COc1cccc(Nc2nc(NCCO)c3ccccc3n2)c1.Cl | 99%
COc1ccc(CNC2Cc3ccccc3C2)cc1-c1ccc(S(=O)(=O)NCCN2CCCC2)cc1.O=C(O)C(F)(F)F | 100%
O=C(NCc1cc2c(cc1Cl)OCO2)c1ccc(CNC2CCN(Cc3ccccc3)CC2)cc1.O=C(O)C(F)(F)F | 100%
O=C(O)C(F)(F)F.c1ccc(CCNCc2ccc(-c3ccc(CNC4CCN(Cc5ccccc5)CC4)cc3)nc2)cc1 | 100%
CS(=O)(=O)CCNc1cc(N2CCc3ncnc(Nc4ccc(OCc5cccc(F)c5)c(Cl)c4)c3C2)ncn1 | 96%
CCc1ccc(-c2cnc(N)c3cc(-c4ccnc(N)n4)ccc23)cc1 | 92%
Cc1cccc2nc(-c3cccc(-c4cccc(CNC(C)C)c4)c3)[nH]c12.O=C(O)C(F)(F)F | 100%
CCCc1ccc(NC(=O)c2ccc(CN3CCCN(Cc4ccc(OC)cc4)CC3)cc2)cc1.O=C(O)C(F)(F)F | 81%
O=C(Nc1cccc(CN2CCCN(Cc3ccc(O)cc3)CC2)c1)c1ccc(-c2ccccc2)cc1.O=C(O)C(F)(F)F | 100%
COc1ccc(S(=O)(=O)Nc2cc(Br)cc3c2OCCC3)cc1N1CCN(C(=O)C(Cl)(Cl)Cl)CC1 | 90%
CCOC(=O)C(CO)NC(=O)c1ccc([N+](=O)[O-])o1 (stereo not given) | 96%
